Compound activity from PubChem.
BAZ2B block = qHTS Assay for Inhibitors of BAZ2B; Bromodomain adjacent to zinc finger domain protein 2B (Homo sapiens), Q9UIF8; AlphaScreen BAZ2B-H3K14Ac peptide displacement; Potency, µM (highest dose often 114 µM), for inactives: top-dose activity change, negative = inhibition, actives largely listed as inhibitors; 360,000 tested, 4.4% active; AID 504333, 2011; further: on the % scale 0 is the no-effect control and ±100 the full control effect; nearly all actives have a fitted effect of over 60% in size
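BAZ2B 50 nM plus b-H3(5-23)K14Ac 50 nM, PBS pH 7.4/0.01% Tween-20, 30 min RT; compound added (max 110 uM), 30 min RT; streptavidin donor/Ni-chelate acceptor beads 10 ug/mL final, 20 min dark; AlphaScreen read.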
HP1b binding inh = HTS for Inhibitors of HP1-beta Chromodomain Interactions with Methylated Histone Tails; AlphaScreen HP1-beta / biotin-H3K9me3 peptide binding; Potency, µM (doses to about 114 µM), for the others: at the highest dose activity change, negative = inhibition, most hits filed as inhibitors; 390,000 tested, 0.56% active; AID 540317, 2011; further: nearly all actives have a fitted effect of over 70% in size
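Compound inhibition of the preformed complex between 50 nM HP1-beta and 50 nM biotinylated H3K9me3 peptide was read by AlphaScreen. Buffer was PBS pH 7.4 with 0.01% Tween-20. Incubations ran 30 min at room temperature, with 10 ug/mL donor/acceptor beads.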
GLS inh = qHTS for Inhibitors of Glutaminase (GLS); Glutaminase kidney isoform, mitochondrial (Homo sapiens), O94925; GLS enzymatic activity, qHTS titration; Potency, µM (titrated, usually from 45.5 µM), for inactives: at the highest dose activity change, negative = inhibition, hits mostly inhibitors; 410,000 tested, 0.21% active; AID 624170, 2012; further: on the % scale 0 is the no-effect control and ±100 the full control effect
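hKGA in 45 mM KH2PO4 (pH 8.2), 0.02% Tween-20 with compound, then 1mM L-Glutamine (stock as added) plus glutamate oxidase/HRP/Amplex red coupling mix. Fluorescence read initially and after 30 min at RT; signal change reflects glutamate formation.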
JMJD2A Tudor inh = qHTS Assay for Inhibitors of JMJD2A-Tudor Domain. 390,000 tested, 4.4% active. Potency, µM (highest dose often 114 µM), without a hit: at the highest dose activity change, negative = inhibition, hits mostly inhibitors. AID 504339, 2011. Lysine-specific demethylase 4A (Homo sapiens), O75164. AlphaScreen JMJD2A-Tudor / H3K4me3 peptide binding; further: on the % scale 0 is the no-effect control and ±100 the full control effect; nearly all actives have a fitted effect of over 50% in size
G9a block = qHTS Assay for Inhibitors of Histone Lysine Methyltransferase G9a. Histone-lysine N-methyltransferase EHMT2 (Homo sapiens), Q96KQ7. G9a H3K9 monomethylation, AlphaScreen, 2 h. Potency, µM (top dose mostly 102 µM), without a hit: at the highest dose activity, negative = inhibition, actives largely listed as inhibitors. 350,000 tested, 8.8% active; further: on the % scale 0 is the no-effect control and ±100 the full control effect; nearly all actives have a fitted effect of over 75% in size
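Signal arises when biotinylated H3K9 peptide, once monomethylated, bridges streptavidin donor and antibody-captured acceptor beads. Enzyme at 20 nM was preincubated 15 min with test compounds; peptide 500 nM and SAM 20 uM then reacted for 2 h.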
Active calls of the source: *; ? = inconclusive; . = not tested or not shown; [ ] = dose if it differs, or a comment. The list is not random: actives were taken first. Their share in the collection is about 10%. The call rests on the fitted dose curve; in most records, active means well fitted curve in the direction sought with a large enough effect; inconclusive means small, poorly fitted or top-dose-only effect, or another doubt; inactive means no such curve, though single readings can be large; an effect the other way counts as inactive or inconclusive. Potency means the concentration at half of the fitted maximal effect.

SMILES	BAZ2B block	HP1b binding inh	GLS inh	JMJD2A Tudor inh	G9a block
COc1ccc(CN2CCN(c3ncccn3)CC2)c(OC)c1	-5%	?	3%	?	?
COc1cc2nc(N3CCN(C(=O)OCc4ccccc4)[C@H](C(=O)NC(C)(C)C)C3)nc(N)c2cc1OC	-17%	13%	1%	-28%	7.1µM*
Cn1ccc(-c2ccccc2)n1	1%	38%	1%	-5%	17%
CCOC(=O)C1(CCOc2ccccc2)CCN(Cc2cc(OC)c(O)c(OC)c2)CC1	-33%	-25%	-1%	?	79µM*
C#C[C@]1(O)CCC2C3CCC4=CC(=O)CCC4C3CC[C@@]21C (stereo partly drawn)	.	.	-9%	.	-4%[2.33 µM]
COc1cc(/C=N/N2CCN(C3c4ccccc4-c4ccccc43)CC2)cc(OC)c1OC	-39%	?	-3%	?	50µM*
COc1cc(C2C(C#N)=C(N)OC3=C2C(=O)CC(C)(C)C3)ccc1OCCN1CCOCC1 (stereo not drawn)	-12%	22%	-15%	-15%	50µM*
O=[N+]([O-])c1ccc(O)c(N=Cc2sc3ccccc3c2O)c1	14µM*	-35%	26%	45µM*	45µM*
O=C(Cc1ccccc1)NCC(=O)Nc1ccc(OC(F)(F)F)cc1	-12%	28%	-4%	-8%	5%
COc1ccc2oc(C(=O)Nc3nc(C)cs3)c(C)c2c1	7%	23%	-2%	-20%	-7%[12.7 µM]
CC(C)(C(=O)N1CCC1(C)C(=O)NS(=O)(=O)c1cccc(Cl)c1)c1ccccc1 (stereo not drawn)	.	.	26%	.	.
CC12CN3CC(c4ccccc4)(CN(C1)C3c1ccc(Cl)cc1)C2=O (stereo not drawn)	-11%	32%	6%	-15%	3%[59 µM]
Cc1ccc(C2C3=C(CC(C)(C)CC3=O)NC3=C2C(=O)c2ccccc23)cc1 (stereo not drawn)	32µM*	?	-5%	50µM*	14µM*
COc1ccc(NC(=O)CCC(=O)N/N=C/c2ccncc2)cc1	-5%	53%	-5%	7%	22µM*
Cc1ccccc1OCc1n[nH]c(=S)n1Cc1ccccc1	-22%	-8%	74%	-30%	8.9µM*
O=S(=O)(Nc1ncccn1)c1ccc(NC(=S)NCc2ccco2)cc1	-19%	19%	3%	-26%[57.1 µM]	?
CCCCNC(=O)C1(C)CCCCN1C(=O)c1ccc(C)c(F)c1 (stereo not drawn)	.	.	-6%	.	.
Cc1ccccc1NC(=O)c1ccc2[nH]c(C)c(C)c2c1	-33%	-4%	3%	-35%	-7%[59 µM]
Cc1ccnc(NC(=O)C2CC(=O)N(c3ccc4c(c3)OCCO4)C2)c1 (stereo not drawn)	79µM*	14%	1%	-14%	19%
O=C1c2ccccc2C(c2nnnn2-c2ccc3c(c2)OCCO3)N1Cc1cccs1 (stereo not drawn)	.	.	-11%	.	.
O=C(CNC(=O)[C@@H]1Cc2ccccc2CN1)NC1CCCC1	-12%	23%[57 µM]	0%	-12%	21%[0.0925 µM]
COc1ccc(C(=O)Nc2ccc(N3CCCC3)cc2)cc1Br	0%	12%	-6%	?	40µM*
O=C(O)c1ccccc1-c1ccccc1C(=O)NNc1ccccc1	-5%	60%	32%	-15%	8.9µM*
CC(C)n1c(-c2ccc(C(C)(C)C)cc2)n[nH]c1=S	-31%	15%	?	28µM*	2.5µM*
O=C(/C=C/c1ccco1)N(Cc1ccc(F)cc1)C1CCS(=O)(=O)C1 (stereo not drawn)	-6%	12%	-6%	-18%	.
COc1cc(/C=C2\N=C3CCCCCN3C2=O)ccc1O	-24%	39%	-1%	-18%	?
